Results from paper PMC5540273 (PLoS ONE, 2017).

These molecules were tested on RIPK5. Conditions: concentration: 1 μM, replicates: in singlicate; n = 1.
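Note: KINOMEscan kinase panel screen.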

| SMILES | %Inh [%] |
| --- | --- |
| COC(=O)Nc1nc2cc(Oc3ccc(NC(=O)Nc4cc(C(F)(F)F)ccc4F)cn3)ccc2[nH]1.Cl.Cl [GW681170] | 0 |
| Fc1ccc(-c2ncn(C3CCNCC3)c2-c2ccnc(Oc3ccc(-c4ccccc4)cc3)n2)cc1 [SB-245391] | 33 |
| Cc1ccc(C)c(NC(=O)NC2CCN(c3ccnc(Nc4ccc(F)cc4)n3)C2)c1 (stereo not shown) [GSK1379720] | 0 |
| CSc1cccc2c(-c3ccncn3)c(-c3ccc(F)cc3)nn12 [GW514786] | 19 |
| Oc1cc(Nc2ccnc3cc(I)ccc23)ccc1F [GW552771] | 0 |
| Cc1ccc(S(=O)(=O)Nc2ccc(Nc3nccc(Nc4cccc5[nH]ncc45)n3)cc2)cc1 [GSK581271] | 0 |
| COc1cccc(-c2ccc3c(NC(=O)C4CC4)n[nH]c3n2)c1 [SB-710903] | 1 |
| O=C(Nc1cccc(-c2nn3ccccc3c2-c2ccnc(Nc3cccc(C(F)(F)F)c3)n2)c1)c1c(F)cccc1F [GSK292658] | 0 |
| Cl.Cl.NCC(NCc1ccc(-c2ccnc3[nH]ccc23)s1)c1ccccc1 (stereo not shown) [GSK1321565] | 0 |
| CCn1c(-c2nonc2N)nc2c(C#CC(C)(C)O)nc(OC[C@H](N)c3ccccc3)cc21 [GSK943949] | 29 |
| COCCOCCOc1cc2ncc3c4ccc(C#N)cc4[nH]c3c2cc1OC | 0 |
| Clc1ccc(-c2nn3ncccc3c2-c2ccnc(Nc3ccc4c(c3)OCCO4)n2)cc1 [GW829116] | 0 |
| COc1cccc(NC(=O)NC2CCN(c3ccnc(Nc4cc(OC)c(OC)c(OC)c4)n3)C2)c1 (stereo not shown) [GSK1379763] | 0 |
| COc1cccc(C(=O)Nc2cccc(Oc3ccc4nc(NC(=O)C5CC5)cn4n3)c2)c1 | 0 |
| CN(C)Cc1ccc(-c2ccc3c(Nc4ccc(Oc5ccccn5)cc4)ccnc3c2)o1 [GW567148] | 0 |
| Nc1ncc(-c2cccnc2)c2scc(-c3ccc4c(c3)CCN4C(=O)Cc3ccccc3)c12 [GSK683281] | 20 |
| COc1ccc(Nc2nccc(NCCNC(=O)c3cc4ccccc4s3)n2)cc1 [GSK1379896] | 7 |
| O=C(Nc1n[nH]c2nc(-c3ccc(O)cc3)ccc12)C1CC1 [SB-710363] | 0 |
| O=C(Nc1cccc(-c2nn3ccccc3c2-c2ccnc(Nc3cccc(F)c3)n2)c1)c1c(F)ccc(F)c1Cl [GSK357952] | 0 |

| SMILES | %Inh [%] |
| --- | --- |
| CN1CCN(Cc2cccc(-c3ccc4c(Nc5ccc(Oc6ccccc6)cc5)ccnc4c3)c2)CC1 [GW578342] | 0 |
| COc1cc(Nc2nccc(N3CCC(NC(=O)Nc4cccc(C(C)=O)c4)C3)n2)cc(OC)c1OC (stereo not shown) [GSK1379753] | 0 |
| c1ccc(Oc2ccc(Nc3ccnc4cc(-c5ccc(CNCCN6CCOCC6)o5)ccc34)cc2)nc1 [GW567145] | 1 |
| CC(C)c1nc(-c2cccc(NS(=O)(=O)c3c(F)cccc3F)c2F)c(-c2ccnc(Nc3ccc(N4CCOCC4)nc3)n2)s1 [GSK2008607] | 92.6 |
| C[C@@H](Oc1cc(-n2cnc3cc(-c4ccnc(NCCS(C)(=O)=O)c4)ccc32)sc1C(N)=O)c1ccccc1Cl [GSK907232] | 5 |
| Cn1cc(-c2[nH]c3cc(NC(=O)[C@H](N)C4CCCCC4)cc4c3c2C=NNC4=O)cn1 | 25 |
| CCS(=O)(=O)c1ccc(OC)c(Nc2nccc(-c3c(-c4cccc(NC(=O)c5c(F)cccc5F)c4)nn4ncccc34)n2)c1 [GSK326180] | 10 |
| Cl.NC(=O)c1cccc(Nc2nccc(Nc3ccc(Oc4c(Cl)cccc4Cl)c(Cl)c3)n2)c1 [GW659009] | 10 |
| Nc1ncc(-c2ccc3nccc(-c4ccncc4)c3c2)cc1S(=O)(=O)N1CCOCC1 [GSK1627798] | 0 |
| Cn1cc(-c2ccc3c(c2)CCN3C(=O)Cc2cccc(Cl)c2)c2c(N)ncnc21 [GSK2606590] | 58 |
| CC(C)(C)c1ccc2nccc(Nc3cccc(O)c3)c2c1 [GW856795] | 0 |
| CC(=O)Nc1nc2cnc(Nc3cc(NC(=O)c4cccc(C5(C#N)CC5)c4Cl)ccc3C)nc2s1 | 15 |
| COc1cc(Nc2nccc(N3CCC(NC(=O)c4cc5ccccc5s4)C3)n2)cc(OC)c1OC (stereo not shown) [GSK1379760] | 0 |
| Cc1occc1-c1ncc(OC[C@@H](N)Cc2c[nH]c3ccccc23)cc1-c1ccc2[nH]nc(C)c2c1.O=C(O)C(F)(F)F [GSK682037] | 0 |
| C[C@@H]1CC[C@@H](C(=O)Nc2ccccc2)CN1c1cc(-c2ccc3c(N)n[nH]c3c2)nc(N)n1 [GSK2286062] | 0 |
| CCn1c(-c2nonc2N)nc2c(C#CC(C)(C)O)ncc(OCCCCN)c21.O=C(O)C(F)(F)F.O=C(O)C(F)(F)F [GSK507274] | 4 |
| O=c1[nH]cc(-c2ccc(N3CCOCC3)cc2)c2sc(-c3cn[nH]c3)cc12 [GSK2276055] | 10 |
| COc1cccc(C2=C(Nc3ccc(Cl)c(C(=O)O)c3)C(=O)NC2=O)c1 [SB-390769] | 100 |
